# Measured values: the supplement of paper PMC8728848
# The entries come from a sample that favours the strongest signals as a whole.
# What was measured:
# Assay in all cases: glycan array binding signal (z-score within array); higher = stronger binding
# Conditions in all cases: glycan notation: IUPAC condensed, linker removed
# [1] = biological target: Fuc(a1-2)Gal(b1-3)GalNAc(a1-3)[Fuc(a1-2)]Gal(b1-4)GlcNAc
# Summary of the method: (§1)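 From the Consortium for Functional Glycomics database, 3228 arrays were curated, keeping only those whose protein sequence was available. Binding is given as a within-array Z-score averaged across arrays sharing a protein sequence and across linkers. Negative Z-scores can be read as non-binding.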
# [2] = biological target: Fuc(a1-2)Gal(b1-4)GlcNAc(b1-2)Man(a1-3)[Fuc(a1-2)Gal(b1-4)GlcNAc(b1-2)Man(a1-6)]Man(b1-4)GlcNAc(b1-4)GlcNAc
# Summary of the method: as §1
# [3] = biological target: Fuc(a1-2)Gal(b1-4)GlcNAc(b1-2)Man(a1-3)[Fuc(a1-2)Gal(b1-4)GlcNAc(b1-2)Man(a1-6)]Man(b1-4)GlcNAc(b1-4)[Fuc(a1-6)]GlcNAc
# Summary of the method: as §1
# [4] = biological target: Fuc(a1-2)Gal(b1-4)GlcNAc(b1-6)GalNAc
# Summary of the method: as §1
# [5] = biological target: Fuc(a1-2)Gal6S(b1-3)GlcNAc6S
# Summary of the method: as §1
# [6] = biological target: Fuc(a1-2)Gal6S(b1-4)Glc6S
# Summary of the method: as §1
# [7] = biological target: Fuc(a1-2)[Gal(a1-3)]Gal(b1-3)GlcNAc(b1-2)Man(a1-3)[Fuc(a1-2)[Gal(a1-3)]Gal(b1-3)GlcNAc(b1-2)Man(a1-6)]Man(b1-4)GlcNAc(b1-4)[Fuc(a1-6)]GlcNAc
# Summary of the method: as §1
# [8] = biological target: Fuc(a1-2)[Gal(a1-3)]Gal(b1-4)GlcNAc(b1-2)Man(a1-3)[Fuc(a1-2)[Gal(a1-3)]Gal(b1-4)GlcNAc(b1-2)Man(a1-6)]Man(b1-4)GlcNAc(b1-4)[Fuc(a1-6)]GlcNAc
# Summary of the method: as §1
# [9] = biological target: Fuc(a1-2)[Gal(a1-3)]Gal(b1-4)[Fuc(a1-3)]GlcNAc
# Summary of the method: as §1
# [10] = biological target: Fuc(a1-2)[GalNAc(a1-3)]Gal(b1-3)GalNAc(a1-3)[Fuc(a1-2)]Gal(b1-4)GlcNAc
# Summary of the method: as §1
# [11] = biological target: Fuc(a1-2)[GalNAc(a1-3)]Gal(b1-3)GlcNAc
# Summary of the method: as §1
# [12] = biological target: Fuc(a1-2)[GalNAc(a1-3)]Gal(b1-3)GlcNAc(b1-2)Man(a1-3)[Fuc(a1-2)[GalNAc(a1-3)]Gal(b1-3)GlcNAc(b1-2)Man(a1-6)]Man(b1-4)GlcNAc(b1-4)[Fuc(a1-6)]GlcNAc
# Summary of the method: as §1
# [13] = biological target: Fuc(a1-2)[GalNAc(a1-3)]Gal(b1-3)GlcNAc(b1-3)GalNAc
# Summary of the method: as §1
# [14] = biological target: Fuc(a1-2)[GalNAc(a1-3)]Gal(b1-3)GlcNAc(b1-6)GalNAc
# Summary of the method: as §1
# [15] = biological target: Fuc(a1-2)[GalNAc(a1-3)]Gal(b1-4)GlcNAc(b1-2)Man(a1-3)[Fuc(a1-2)[GalNAc(a1-3)]Gal(b1-4)GlcNAc(b1-2)Man(a1-6)]Man(b1-4)GlcNAc(b1-4)GlcNAc
# Summary of the method: as §1
# [16] = biological target: Fuc(a1-2)[GalNAc(a1-3)]Gal(b1-4)GlcNAc(b1-3)GalNAc
# Summary of the method: as §1
# [17] = biological target: Fuc(a1-2)[GalNAc(b1-3)]Gal
# Summary of the method: as §1
# Fuc(a1-3)GlcNAc = biological target: Fuc(a1-3)GlcNAc
# Summary of the method: as §1
# [18] = biological target: Fuc(a1-3)[GalNAc(b1-4)]GlcNAc6S
# Summary of the method: as §1
# [19] = biological target: Fuc(a1-3)[GalNAc3S(b1-4)]GlcNAc
# Summary of the method: as §1
# Fuc(b1-3)GlcNAc = biological target: Fuc(b1-3)GlcNAc
# Summary of the method: as §1
# [20] = biological target: Gal(a1-3)Gal(b1-4)GlcNAc(b1-3)GalNAc
# Summary of the method: as §1
# [21] = biological target: Gal(b1-3)GalNAc(a1-3)[Fuc(a1-2)]Gal(b1-4)Glc
# Summary of the method: as §1
# [22] = biological target: Gal(b1-3)GlcNAc(b1-2)Man(a1-3)[Gal(b1-3)GlcNAc(b1-2)Man(a1-6)]Man(b1-4)GlcNAc(b1-4)[Fuc(a1-6)]GlcNAc
# Summary of the method: as §1
# [23] = biological target: Gal(b1-4)GalNAc(a1-3)[Fuc(a1-2)]Gal(b1-4)GlcNAc
# Summary of the method: as §1
# Gal(b1-4)Glc = biological target: Gal(b1-4)Glc
# Summary of the method: as §1
# [24] = biological target: Gal(b1-4)GlcNAc(b1-2)Man(a1-3)[Gal(b1-4)GlcNAc(b1-2)][GlcNAc(b1-4)]Man(b1-4)GlcNAc(b1-4)GlcNAc
# Summary of the method: as §1
# [25] = biological target: Gal(b1-4)GlcNAc(b1-3)Gal(b1-4)[Fuc(a1-3)GlcNAc(b1-6)]Gal(b1-4)Glc
# Summary of the method: as §1
# Gal6S(b1-4)Glc = biological target: Gal6S(b1-4)Glc
# Summary of the method: as §1
# Gal6S(b1-4)GlcNAc6S = biological target: Gal6S(b1-4)GlcNAc6S
# Summary of the method: as §1
# GlcA(b1-6)Gal = biological target: GlcA(b1-6)Gal
# Summary of the method: as §1
# [26] = biological target: GlcNAc(b1-2)Man(a1-3)[GlcNAc(b1-2)Man(a1-6)]Man(b1-4)GlcNAc(b1-4)[Fuc(a1-6)]GlcNAc
# Summary of the method: as §1
# [27] = biological target: GlcNAc(b1-2)[GlcNAc(b1-4)]Man(a1-3)[GlcNAc(b1-4)][GlcNAc(b1-2)[GlcNAc(b1-6)]Man(a1-6)]Man(b1-4)GlcNAc(b1-4)[Fuc(a1-6)]GlcNAc
# Summary of the method: as §1
# [28] = biological target: GlcNAc(b1-4)[GlcNAc(b1-6)]GalNAc
# Summary of the method: as §1
# [29] = biological target: Neu5Ac(a2-3)Gal(b1-4)GlcNAc(b1-2)[Neu5Ac(a2-3)Gal(b1-4)GlcNAc(b1-6)]Man(a1-6)[Neu5Ac(a2-3)Gal(b1-4)GlcNAc(b1-2)Man(a1-3)]Man(b1-4)GlcNAc(b1-4)GlcNAc
# Summary of the method: as §1
# [30] = biological target: Neu5Ac(a2-3)Gal(b1-4)[Fuc(a1-3)]GlcNAc(b1-3)Gal(b1-4)GlcNAc
# Summary of the method: as §1
# [31] = biological target: Neu5Ac(a2-3)Gal(b1-4)[Fuc(a1-3)]GlcNAc(b1-3)GalNAc
# Summary of the method: as §1
# [32] = biological target: Neu5Ac(a2-3)GalNAc(b1-4)GlcNAc
# Summary of the method: as §1
# [33] = biological target: Neu5Ac(a2-6)Gal(b1-4)GlcNAc(b1-3)Gal(b1-4)[Fuc(a1-3)]GlcNAc(b1-3)Gal(b1-4)[Fuc(a1-3)]GlcNAc
# Summary of the method: as §1
# [34] = biological target: Neu5Ac(a2-6)Gal(b1-4)GlcNAc(b1-6)[Gal(b1-3)GlcNAc(b1-3)]Gal(b1-4)Glc
# Summary of the method: as §1
# [35] = biological target: Neu5Ac(a2-6)GlcNAc(b1-4)GlcNAc
# Summary of the method: as §1
# [36] = biological target: Neu5Ac(a2-8)Neu5Ac(a2-8)Neu5Ac
# Summary of the method: as §1
# [37] = biological target: Neu5Gc(a2-3)Gal(b1-3)GlcNAc
# Summary of the method: as §1
# Neu5Gc(a2-3)Gal(b1-4)Glc = biological target: Neu5Gc(a2-3)Gal(b1-4)Glc
# Summary of the method: as §1
binder,measurement,setting,value
"CvGal1 (Crassostrea virginica), A7Y0I5 (protein) MTYQISKISQPFTSYIPNGLHIGKHLLLRGRVSYGTEAFAINLQQNPEPCNGEVAFHFNPRPGEQQCVRNSFDGGSWMDEERDQPHFPFDEGRSFTLRIEVAEEGFRTYVNGKPYVNFSHRLDLGNVHYLYLTEGAEFYDISYQDRYTLPYKSEIPQQMNVGKAVRIRGASQDNDGFSVNFACDPDNENCAFHFNPRPNEGVVVRNANLGGWGDEERDYEAEFPFHPYNYFDAMFICTDDKYLVHVNDKYFTEFNHRGGVDASSFFNIVGNLDIQDVEYFEPLEDDFVKTIPSGLVKGDVLIFRGFMKPGGDTFSINFMNGYSVEDDIAFHLNPRVGEGQVVMNCCMGGAWGDEEREDIPSPLADREPFEVKVVVKKNKFKVYVNGKKCMKFAARGNLEDIKGVNIKGEAYVYEVKLERKLEDSWEYLPGGFRVGGWVVVQAIPKKGSEGFAINFRTGSDEDSDIAFHFNPRLQENCTIRNSCAGGAWGGEERDQPDFPFEKKDTCEIAIQAQPDRFVTYVNGKRYIEFNHRLPLESITCVELTGRADFFEPKFF",glycan array binding signal (z-score),[1],6.13
same,glycan array binding signal (z-score),[2],0.157
same,glycan array binding signal (z-score),[3],-0.053
same,glycan array binding signal (z-score),[4],-0.258
same,glycan array binding signal (z-score),[5],-0.213
same,glycan array binding signal (z-score),[6],-0.259
same,glycan array binding signal (z-score),[7],0.478
same,glycan array binding signal (z-score),[8],1.42
same,glycan array binding signal (z-score),[9],-0.263
same,glycan array binding signal (z-score),[10],3.63
same,glycan array binding signal (z-score),[11],4.14
same,glycan array binding signal (z-score),[12],4.71
same,glycan array binding signal (z-score),[13],1.75
same,glycan array binding signal (z-score),[14],3.97
same,glycan array binding signal (z-score),[15],6.1
same,glycan array binding signal (z-score),[16],5.16
same,glycan array binding signal (z-score),[17],-0.306
same,glycan array binding signal (z-score),Fuc(a1-3)GlcNAc,-0.088
same,glycan array binding signal (z-score),[18],-0.215
same,glycan array binding signal (z-score),[19],-0.259
same,glycan array binding signal (z-score),Fuc(b1-3)GlcNAc,-0.219
same,glycan array binding signal (z-score),[20],-0.197
same,glycan array binding signal (z-score),[21],3.55
same,glycan array binding signal (z-score),[22],-0.265
same,glycan array binding signal (z-score),[23],4.11
same,glycan array binding signal (z-score),Gal(b1-4)Glc,-0.253
same,glycan array binding signal (z-score),[24],-0.195
same,glycan array binding signal (z-score),[25],-0.264
same,glycan array binding signal (z-score),Gal6S(b1-4)Glc,-0.291
same,glycan array binding signal (z-score),Gal6S(b1-4)GlcNAc6S,-0.182
same,glycan array binding signal (z-score),GlcA(b1-6)Gal,-0.259
same,glycan array binding signal (z-score),[26],-0.3
same,glycan array binding signal (z-score),[27],-0.249
same,glycan array binding signal (z-score),[28],-0.23
same,glycan array binding signal (z-score),[29],-0.283
same,glycan array binding signal (z-score),[30],-0.226
same,glycan array binding signal (z-score),[31],-0.166
same,glycan array binding signal (z-score),[32],-0.277
same,glycan array binding signal (z-score),[33],-0.28
same,glycan array binding signal (z-score),[34],-0.245
same,glycan array binding signal (z-score),[35],-0.303
same,glycan array binding signal (z-score),[36],-0.236
same,glycan array binding signal (z-score),[37],-0.239
same,glycan array binding signal (z-score),Neu5Gc(a2-3)Gal(b1-4)Glc,-0.311
